# Results taken from PubChem BioAssay (Tox21).
# Results filed as inconclusive are left out. A call without a number means that no potency is given here. Unmarked numbers belong to inactive results. Activity calls are given as the source filed them. Calls come from the whole dose curve; as a rule, active = well fitted cell-killing curve with a large enough effect in the repeat runs; inconclusive = weak or mixed curves, or effect the other way; inactive = flat fitted curve, though single readings scatter.
# How the values were obtained:
# [1] = cAMP Responsive Elements (CRE) small molecule antagonists, cell-based qHTS assay: qHTS cell viability counter screen (AID 2060913); note: nearly all actives have a fitted effect of over 40% in size; note: potency is the fitted concentration of half-maximal effect
# Procedure, shortened: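 Cytotoxicity read in the same wells as the CRE-bla HEK293T antagonist assay: after 3 h compound with 0.25 uM NKH477 final and 2 h beta-lactamase substrate, CellTiter-Glo luminescence measured.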
# [2] = cAMP Responsive Elements (CRE) small molecule agonists, cell-based qHTS assay: qHTS cell viability counter screen (AID 2060914); note: nearly all actives have a fitted effect of over 50% in size
# Procedure, shortened: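 Luminescence read-out (CellTiter-Glo, 30 min RT) of ATP-based viability in CRE-bla HEK 293T cells, run in the same wells as the β-lactamase reporter assay after 3 h compound treatment at 37 °C.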
SMILES,Potency [1],Potency [2],"viability change, negative = cytotoxic [1]","activity change, negative = cytotoxicity [2]"
Cc1ccc(C)c(OCCCC(C)(C)C(=O)O)c1,inactive,inactive,–,–
O=C1c2ccccc2C(=O)C1c1ccc(Br)cc1,inactive,inactive,–,–
O=S(=O)(O)CCS,inactive,inactive,–,–
CC(C)(C)C(=O)c1ccccc1,inactive,inactive,–,–
CC1=C(CC(=O)O)c2cc(F)ccc2/C1=C\c1ccc(S(C)=O)cc1 (configuration not stated),inactive,inactive,–,–
C[N+](C)(C)CC(O)CC(=O)[O-] (configuration not stated),inactive,inactive,–,–
Nc1ccncc1N,inactive,inactive,–,–
COc1ccc(N)c(OC)c1,inactive,inactive,–,–
Nc1ccn(C2CO[C@H](CO)O2)c(=O)n1 (some centres not stated),inactive,inactive,–,–
C=C(C)C(=O)OCCOP(=O)(O)O,inactive,inactive,–,–
CC(C)(C)OC=O,inactive,inactive,–,–
O=Cc1cccc([N+](=O)[O-])c1,inactive,inactive,–,–
c1ccc(CNCc2ccccc2)cc1,inactive,inactive,–,–
O=C(O)c1cccc(Oc2ccccc2)c1,inactive,inactive,–,–
CCOc1ccc(C(=O)OCCN(CC)CC)cc1,inactive,inactive,–,–
OC[C@@H](O)[C@H](O)[C@@H](O)[C@@H](O)CO,inactive,inactive,–,–
Cc1ccc(N=Nc2c(O)ccc3ccccc23)c(C)c1,inactive,inactive,–,–
O=C(OCCOCCOC(=O)c1ccccc1)c1ccccc1,inactive,inactive,–,–
OC[C@@H](O)[C@@H](O[C@@H]1O[C@H](CO)[C@H](O)[C@H](O)[C@H]1O)[C@H](O)[C@@H](O)CO,inactive,inactive,–,–
OCCN1CCN(CCCN2c3ccccc3Sc3ccc(C(F)(F)F)cc32)CC1,inactive,inactive,–,–
C=CS(=O)(=O)O,inactive,inactive,–,–
C[C@H](CCC(=O)NCC(=O)O)[C@H]1CC[C@H]2[C@@H]3[C@H](O)C[C@@H]4C[C@H](O)CC[C@]4(C)[C@H]3C[C@H](O)[C@]12C,inactive,inactive,–,–
Cc1ccc([N+](=O)[O-])cc1Cl,inactive,inactive,–,–

SMILES,Potency [1],Potency [2],"viability change, negative = cytotoxic [1]","activity change, negative = cytotoxicity [2]"
CCC(CC)CO,inactive,inactive,–,–
O=Cc1ccc(O)c(O)c1O,inactive,inactive,–,–
CCCCCCOC(=O)c1ccccc1O,inactive,inactive,–,–
CC(=O)CCC1=C(C)CCCC1(C)C,inactive,inactive,–,–
CC(C)c1cc2c(cc1S(=O)(=O)O)[C@@]1(C)CCC[C@@](C)(C(=O)O)[C@@H]1CC2,inactive,inactive,–,–
Cc1c(C)n(Cc2ccccc2)c2ccc(C(=O)OCCN(C)C)cc12,inactive,inactive,–,–
NC(=S)NNC(N)=S,inactive,inactive,–,–
CN1CCC(OC(c2ccccc2)c2ccccc2)CC1,inactive,inactive,–,–
C=CC(C)CCCC(C)(C)O (configuration not stated),inactive,inactive,–,–
C=C(C)C(=O)OCCOC1CC2CC1C1C=CCC21 (configuration not stated),inactive,inactive,–,–
Cc1nc(C)c(C)nc1C,inactive,inactive,–,–
OCCCc1ccccc1,inactive,inactive,–,–
CCc1cccc(CC)c1N(COC)C(=O)CS(=O)(=O)O,inactive,inactive,–,–
CCCCCCCCCCCCCCCC(=O)OC(C)C,inactive,inactive,–,–
COc1ccc([C@@H]2CC(=O)c3c(O)cc(O[C@@H]4O[C@H](CO[C@@H]5O[C@@H](C)[C@H](O)[C@@H](O)[C@H]5O)[C@@H](O)[C@H](O)[C@H]4O)cc3O2)cc1OC,inactive,inactive,–,–
C[C@H]1C[C@H]2[C@@H]3CCC4=CC(=O)C=C[C@]4(C)[C@@]3(Cl)[C@@H](O)C[C@]2(C)[C@@]1(O)C(=O)CO,inactive,inactive,–,–
CC(=O)OCC(=O)Nc1cc(C#N)cc(NC(=O)COC(C)=O)c1Cl,inactive,inactive,–,–
NC(=O)NS(=O)(=O)c1ccc(N)cc1,inactive,inactive,–,–
COc1cc(C(=O)N2CCOCC2)cc(OC)c1OC,inactive,inactive,–,–
SCCOCCOCCS,inactive,inactive,–,–
N=c1nc(N2CCCCC2)cc(N)n1O,inactive,inactive,–,–
COc1ccc(C2C(=O)c3ccccc3C2=O)cc1,inactive,inactive,–,–
NC(=O)c1cccnc1,inactive,inactive,–,–

SMILES,Potency [1],Potency [2],"viability change, negative = cytotoxic [1]","activity change, negative = cytotoxicity [2]"
CC(=O)NCc1c(I)c(NC(C)=O)c(I)c(C(=O)O)c1I,inactive,inactive,–,–
CCN(CC)CCOc1ccccc1C(=O)CCc1ccccc1,inactive,inactive,–,–
NC(=O)c1ccc([N+](=O)[O-])cc1,inactive,inactive,–,–
CCCCCc1ccc(Cl)cc1,inactive,inactive,–,–
CC1(COc2ccc(CC3SC(=O)NC3=O)cc2)CCCCC1 (configuration not stated),inactive,inactive,–,–
Cc1ccc(N(CCO)CCO)cc1,inactive,inactive,–,–
Cc1nc2ccccc2s1,inactive,inactive,–,–
O=C(O)CN(CCN(CC(=O)O)CC(=O)O)CC(=O)O,–,–,3.3% [at 3.27 µM],-20.1% [at 3.27 µM]
CCN(CC)C(=O)C1CN2CCc3cc(OC)c(OC)cc3C2CC1OC(C)=O (configuration not stated),inactive,inactive,–,–
COC(=O)c1ccccc1O,inactive,inactive,–,–
O=c1n(CCCN2CCN(c3cccc(Cl)c3)CC2)nc2ccccn12,inactive,inactive,–,–
OCCCCl,inactive,inactive,–,–
CCC(C)(C)C,inactive,inactive,–,–
CC(C)(CO)[C@@H](O)C(=O)NCCC(=O)O,inactive,inactive,–,–
CCN(CC)CCOC(=O)C(c1ccccc1)C1CCCCC1 (configuration not stated),inactive,inactive,–,–
CC(=O)c1ccc(O)cc1,inactive,inactive,–,–
Nc1nc2c(ncn2COCCO)c(=O)[nH]1,inactive,inactive,–,–
CCCCOCCOCCSC#N,inactive,inactive,–,–
O=C(NCC(O)CO)c1c(I)c(C(=O)NCC(O)CO)c(I)c(N(CCO)C(=O)CO)c1I (configuration not stated),inactive,inactive,–,–
CCC(C)S (configuration not stated),–,–,3.82% [at 3.27 µM],5.15% [at 3.27 µM]
COc1ccc(C)cc1,inactive,inactive,–,–
O=C(O)CNC(=O)CNC(=O)CNC(=O)CSC(=O)c1ccccc1,inactive,inactive,–,–
C1=CCCC1,inactive,inactive,–,–

SMILES,Potency [1],Potency [2],"viability change, negative = cytotoxic [1]","activity change, negative = cytotoxicity [2]"
C=CCCC(=O)/C=C/C1C(C)=CCCC1(C)C (configuration not stated),inactive,inactive,–,–
N[C@@H](Cc1c[nH]c2ccc(O)cc12)C(=O)O,inactive,inactive,–,–
CC(=O)OCC(=O)[C@@]1(O)CC[C@H]2[C@@H]3CCC4=CC(=O)C=C[C@]4(C)[C@@]3(F)[C@@H](O)C[C@@]21C,inactive,inactive,–,–
CC/C=C\CC1=C(C)CCC1=O,inactive,inactive,–,–
Clc1cccc(-c2cc(Cl)cc(Cl)c2)c1,inactive,inactive,–,–
O=C(O[C@@H]1Cc2c(O)cc(O)cc2O[C@@H]1c1cc(O)c(O)c(O)c1)c1cc(O)c(O)c(O)c1,inactive,inactive,–,–
CCCC(=O)C(CC)Sc1ccoc1C (configuration not stated),inactive,inactive,–,–
CC[N+](C)(CC)CCOC(=O)C1c2ccccc2Oc2ccccc21,inactive,inactive,–,–
O=P(O)(O)O,inactive,inactive,–,–
C[C@H]1[C@H]2CC[C@H]3[C@@H]4CC=C5C[C@@H](N(C)C)CC[C@]5(C)[C@H]4CC[C@]23CN1C,inactive,inactive,–,–
C=C(C)[C@@H]1CCC2=CC(=O)C[C@@H](C)[C@]2(C)C1,inactive,inactive,–,–
CCN1CCCC1CN (configuration not stated),inactive,inactive,–,–
Cc1ccsc1/C=C/C1=NCCCN1C,inactive,inactive,–,–
CN(C)C(=O)Nc1ccc(Cl)c(Cl)c1,inactive,inactive,–,–
BrC1CCC(Br)C(Br)CCC(Br)C(Br)CCC1Br (configuration not stated),inactive,inactive,–,–
Oc1cccc(Nc2ccccc2)c1,inactive,inactive,–,–
O=C(O)c1cc(C(=O)O)cc(S(=O)(=O)O)c1,inactive,inactive,–,–
NS(=O)(=O)c1cc2c(cc1Cl)NCNS2(=O)=O,inactive,inactive,–,–
COC(=O)CCCCCCCC(=O)OC,inactive,inactive,–,–
NCCCNCCSP(=O)(O)O,–,–,-1.42% [at 8.39 µM],3.53% [at 8.39 µM]
Cc1cccc(C)c1NC(=O)CN1CCN(CCCC(c2ccc(F)cc2)c2ccc(F)cc2)CC1,inactive,inactive,–,–
CCCCOc1cc(C(=O)OCCN(CC)CC)ccc1N,inactive,inactive,–,–
CC(C)Oc1ccccc1O,inactive,inactive,–,–

SMILES,Potency [1],Potency [2],"viability change, negative = cytotoxic [1]","activity change, negative = cytotoxicity [2]"
CC(C)CC(=O)N[C@H](C(=O)N[C@H](C(=O)N[C@@H](CC(C)C)[C@@H](O)CC(=O)N[C@@H](C)C(=O)N[C@@H](CC(C)C)[C@@H](O)CC(=O)O)C(C)C)C(C)C,inactive,inactive,–,–
CC(C)c1cccc(C(C)C)c1N,inactive,inactive,–,–
O=C(Nc1ccc([N+](=O)[O-])cc1)Nc1ccc([N+](=O)[O-])cc1 (tested in a mixture with another compound),inactive,inactive,–,–
CO[Si](OC)(OC)c1ccccc1,inactive,inactive,–,–
C=CCCCCCCCCCCCCCC,–,–,-1.45% [at 18.9 µM],-8.5% [at 18.9 µM]
Nc1ccc(C(=O)O)cc1,inactive,inactive,–,–
OCCN1CCOCC1,inactive,inactive,–,–
C1=CCC2CC=CC2C1 (configuration not stated),inactive,inactive,–,–
CCC(C(=O)O)c1ccc(N2Cc3ccccc3C2=O)cc1 (configuration not stated),inactive,inactive,–,–
CC(=O)c1c(C)cc(C(C)(C)C)cc1C,inactive,inactive,–,–
Cc1ccc(NC(=O)c2ccc(CN3CCN(C)CC3)cc2)cc1Nc1nccc(-c2cccnc2)n1,inactive,inactive,–,–
CN1CCN(c2c(F)cc3c(=O)c(C(=O)O)cn4c3c2SCC4)CC1,inactive,inactive,–,–
C1CCCNCC1,inactive,inactive,–,–
Clc1ccc2nsnc2c1NC1=NCCN1,inactive,inactive,–,–
OC(CCN1CCCC1)(c1ccccc1)C1CCCCC1 (configuration not stated),inactive,inactive,–,–
O=C1NCCN1CCN1CCC(c2cn(-c3ccc(F)cc3)c3ccc(Cl)cc23)CC1,10.6 µM (active),inactive,–,–
CCCCCCCCCCCC(=O)N(CC)CC,inactive,inactive,–,–
CCOC(=O)COc1ccc2c(C)c(CCN(CC)CC)c(=O)oc2c1Cl,inactive,inactive,–,–
CNC[C@H](O)[C@@H](O)[C@H](O)[C@H](O)CO,inactive,inactive,–,–
